According to PubChem BioAssay AID623992 (NMMLSC, 2012):
Results with a measured potency or affinity are listed apart. Active and inactive are the calls of the source.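 Rule for the calls: active = compounds whose fitted half-maximal effective concentration for blocking dye efflux is below 100 µM; inactive = the rest.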

Target: Benomyl/methotrexate resistance protein (Candida albicans) (UniProt P28873)
Assay: Candida albicans Mdr1 pump blockade titration – singleplex, Cherry Pick2 set, dose response (AID 623992)
Conditions: S. cerevisiae AD/CaMDR1, Nile Red efflux, flow cytometry; series mostly up to 100 µM; efflux inhibition response: at the top concentration

Chain of Benomyl/methotrexate resistance protein (Candida albicans) (P28873 whole entry, looked up): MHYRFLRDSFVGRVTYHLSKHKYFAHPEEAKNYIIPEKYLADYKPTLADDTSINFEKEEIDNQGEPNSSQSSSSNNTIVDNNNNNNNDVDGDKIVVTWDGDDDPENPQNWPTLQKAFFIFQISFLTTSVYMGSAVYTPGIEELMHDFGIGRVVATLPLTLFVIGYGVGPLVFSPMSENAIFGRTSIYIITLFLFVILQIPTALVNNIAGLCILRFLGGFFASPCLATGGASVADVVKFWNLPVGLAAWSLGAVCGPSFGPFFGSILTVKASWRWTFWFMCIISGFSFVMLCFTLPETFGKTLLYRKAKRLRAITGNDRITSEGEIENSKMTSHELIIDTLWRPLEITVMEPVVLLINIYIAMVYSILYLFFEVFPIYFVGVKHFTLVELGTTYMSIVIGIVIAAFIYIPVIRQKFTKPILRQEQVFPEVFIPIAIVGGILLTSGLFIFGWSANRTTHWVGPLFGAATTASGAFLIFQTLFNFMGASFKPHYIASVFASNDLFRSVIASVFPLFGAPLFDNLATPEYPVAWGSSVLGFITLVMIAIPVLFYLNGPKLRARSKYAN

| SMILES | efflux inhibition response | outcome |
| --- | --- | --- |
| O=C(NC1CCCc2c1cnn2-c1ccccc1F)c1ccccn1 (stereo unspecified) | -0.97% (inactive) |  |
| Cc1ccc(CN2C(=O)C(CC(C)C)Nc3ncnc(N4CCN(c5ccccc5)CC4)c32)cc1 (stereo unspecified) | -1.17% (inactive) |  |
| COc1ccc(C2CC(c3ccccc3C(F)(F)F)=NN2c2ccc(S(N)(=O)=O)cc2)cc1 (stereo unspecified) | 53.7% (inactive) |  |
| COc1ccc(OC)c2sc(NC(=O)c3ccc(Br)s3)nc12 | -0.25% (inactive) |  |
| C[C@@]12C(=O)Nc3cc(F)c(F)cc3C(=O)N1[C@H]1c3cc(Cl)ccc3OC[C@@H]1[C@@H]2c1ccccc1 | 0.23% (inactive) |  |
| Cc1cccc(C2CC(c3ccccc3)=NN2c2ccc(S(N)(=O)=O)cc2)c1 (stereo unspecified) | -2.38% (inactive) |  |
| COc1ccc(-c2c[n+](CC(=O)N3c4ccccc4Sc4ccccc43)c3n2CCC3)cc1 | -2.26% (inactive) |  |
| O=C(C1CCC(CNc2nc(=S)[nH]c3ccccc23)CC1)N1CCN(c2ccc(F)cc2)CC1 (stereo unspecified) | -1.48% (inactive) |  |
| COc1ccc(C2CC(c3ccccc3)=NN2c2ccc(S(N)(=O)=O)cc2)cc1 (stereo unspecified) | -1.14% (inactive) |  |
| COc1ccc2c(c1)OC[C@H]1[C@H]2N2C(=O)c3ccc(C)cc3NC(=O)[C@@]2(C)[C@H]1c1ccccc1 | 46% (inactive) |  |
| O=C(C[n+]1cc(-c2ccc(F)cc2)n2c1CCC2)N1c2ccccc2Sc2ccccc21 | -0.76% (inactive) |  |
| NS(=O)(=O)c1ccc(N2N=C(c3ccccc3)CC2c2ccc(F)cc2)cc1 (stereo unspecified) | -0.06% (inactive) |  |
| CCCCCCCCCC[N+](C)(C)CC/C=C1/c2ccccc2Sc2ccc(Cl)cc21 | 405% (inactive) |  |
| Cc1cccc2sc(N(CCCN(C)C)C(=O)c3ccc(Cl)s3)nc12 | -0.58% (inactive) |  |
| O=C(C[n+]1cc(-c2ccccc2)n2c1CCC2)N1c2ccccc2Sc2ccccc21 | -0.58% (inactive) |  |
| COc1ccc(CNC(=O)C(C#N)c2nc3ccccc3nc2N2CCN(C)CC2)cc1 (stereo unspecified) |  | inactive |

| SMILES | efflux inhibition response | outcome |
| --- | --- | --- |
| COc1ccc(O)c(C(=O)c2cnc3c(c2)CN(C)C(=O)N3)c1 | 0.72% (inactive) |  |
| COc1cc(OC)c2ccc(=O)oc2c1C(CCN1CCCC1)c1ccc(N(C)C)cc1 (stereo unspecified) | -0.52% (inactive) |  |
| CCCCNC(=O)C1CCC(CNc2nc(=S)[nH]c3ccccc23)CC1 (stereo unspecified) | 1.33% (inactive) |  |
| COc1ncccc1C(=O)NC1CCCc2c1cnn2-c1cc(C)cc(C)c1 (stereo unspecified) | -0.48% (inactive) |  |
| COc1ccc(CN2C(=O)C(C)Nc3ncnc(N4CCN(c5ccccc5)CC4)c32)cc1 (stereo unspecified) | -0.25% (inactive) |  |
| Cc1ccc(CNC(=O)C2CCC(CNc3nc(=S)[nH]c4ccccc34)CC2)cc1 (stereo unspecified) | -0.77% (inactive) |  |
| COc1ccccc1C(=O)OCCc1ccccc1 | -0.58% (inactive) |  |
| CC(C)C(=O)N1CCC2(CC1)Oc1ccc(Cl)cc1C(=O)C21CC(c2ccc(Cl)cc2)=NO1 (stereo unspecified) | 22.3% (inactive) |  |
| NS(=O)(=O)c1ccc(N2N=C(c3ccccc3)CC2c2cccc(Br)c2)cc1 (stereo unspecified) | -2.03% (inactive) |  |
| O=C(CSc1nnc(Cc2cccs2)n1Cc1ccco1)Nc1ccc(Br)cc1 | -1.48% (inactive) |  |
| CCCCN1Cc2cc(C(=O)c3cc(OC)ccc3O)cnc2NC1=O | 1.48% (inactive) |  |
| CC1CN(c2nc3ccccc3nc2C(C#N)C(=O)NCc2ccc3c(c2)OCO3)CC(C)O1 (stereo unspecified) |  | inactive |
| COc1cc(OC)c2c(-c3ccccc3)cc(=O)oc2c1C(CCN1CCCC(C)C1)c1ccc(N(C)C)cc1 (stereo unspecified) | -0.53% (inactive) |  |
| C[C@H](CO)N1C[C@H](C)[C@@H](CN(C)S(=O)(=O)c2ccccc2)Oc2c(NC(=O)Nc3ccccc3)cccc2C1=O | 51.3% (inactive) |  |
| O=C(C1CCCN(c2ncnc3c2nc2n3CCCCC2)C1)N1CCN(c2ccccc2)CC1 (stereo unspecified) | -0.65% (inactive) |  |
